Compounds without any hit were thinned out: in the full panel of roughly 83,000, 20% have a hit.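 Negative percent growth values reflect cell death: -40 means 40% of the cells present at the start died, and -100 means all died.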 Values without a mark were called inactive. The source made the active and inactive calls. The calls were made as follows: active = growth percent below 10; inactive = the rest.
Legend:
Experiment in all cases: NCI-60 one-dose screen, 48 h (100 = growth as untreated, 0 = no growth, -100 = all killed)
SK-MEL-2 melanoma = settings: 10 µM unless noted
EKVX NSCLC = settings: 10 µM unless noted
SN12C renal = settings: 10 µM unless noted
UO-31 renal = settings: 10 µM unless noted
TK-10 renal = settings: 10 µM unless noted
ACHN renal = settings: 10 µM unless noted
CAKI-1 renal = settings: 10 µM
A498 renal = settings: 10 µM unless noted
CCRF-CEM leukemia = settings: 10 µM unless noted
MOLT-4 leukemia = settings: 10 µM unless noted
SR leukemia = settings: 10 µM unless noted
RPMI-8226 leukemia = settings: 10 µM unless noted
OVCAR-8 ovarian = settings: 10 µM unless noted
OVCAR-5 ovarian = settings: 10 µM unless noted
OVCAR-4 ovarian = settings: 10 µM unless noted
SK-OV-3 ovarian = settings: 10 µM unless noted
IGROV1 ovarian = settings: 10 µM unless noted
HS 578T breast = settings: 10 µM unless noted
NCI/ADR-RES ovarian = settings: 10 µM unless noted
OVCAR-3 ovarian = settings: 10 µM unless noted

CCn1c2ccc(/C=N/OCCCN(C)C)cc2c2cc(/C=N/OCCCN(C)C)ccc21
growth (SK-MEL-2 melanoma): 125%
growth (EKVX NSCLC): 48.6%
growth (SN12C renal): 63.6%
growth (UO-31 renal): -90.4% (active)
growth (TK-10 renal): 132%
growth (ACHN renal): -15.5% (active)
growth (CAKI-1 renal): -16.5% (active)
growth (A498 renal): 54.1%
growth (CCRF-CEM leukemia): 9.36% (active)
growth (MOLT-4 leukemia): 0.746% (active)
growth (SR leukemia): -40.8% (active)
growth (RPMI-8226 leukemia): -15.9% (active)
growth (OVCAR-8 ovarian): -5.7% (active)
growth (OVCAR-5 ovarian): 31.1%
growth (OVCAR-4 ovarian): 52.7%
growth (SK-OV-3 ovarian): 109%
growth (IGROV1 ovarian): -52.8% (active)
growth (HS 578T breast): 73.8%
growth (NCI/ADR-RES ovarian): 9.38% (active)

N/C(=N\c1nc2ccc([N+](=O)[O-])cc2s1)C(Cl)(Cl)Cl
growth (SK-MEL-2 melanoma): 120%
growth (EKVX NSCLC): 52%
growth (SN12C renal): 79.7%
growth (UO-31 renal): 43.8%
growth (TK-10 renal): 78.3%
growth (ACHN renal): 9.8% (active)
growth (CAKI-1 renal): 31.4%
growth (A498 renal): 32.6%
growth (CCRF-CEM leukemia): 77.4%
growth (MOLT-4 leukemia): 77%
growth (SR leukemia): 57.7%
growth (RPMI-8226 leukemia): 38.9%
growth (OVCAR-8 ovarian): 73.5%
growth (OVCAR-5 ovarian): 84.1%
growth (OVCAR-4 ovarian): 67.9%
growth (SK-OV-3 ovarian): 82.6%
growth (HS 578T breast): 79.9%
growth (NCI/ADR-RES ovarian): 73.4%

CCOC(=O)c1nn(-c2ccccc2)c(=O)c2c(N)c(C#N)c(-c3cccs3)cc12
growth (SK-MEL-2 melanoma): 98.4%
growth (EKVX NSCLC): 83.9%
growth (SN12C renal): 75.1%
growth (UO-31 renal): 50.9%
growth (TK-10 renal): 115%
growth (ACHN renal): 54.4%
growth (CAKI-1 renal): 62.8%
growth (A498 renal): 102%
growth (CCRF-CEM leukemia): 99.5%
growth (MOLT-4 leukemia): 97%
growth (SR leukemia): 96%
growth (RPMI-8226 leukemia): 74.4%
growth (OVCAR-8 ovarian): 54.5%
growth (OVCAR-5 ovarian): 88.8%
growth (OVCAR-4 ovarian): 36.7%
growth (IGROV1 ovarian): 64%
growth (OVCAR-3 ovarian): 109%
growth (HS 578T breast): 32.9%
growth (NCI/ADR-RES ovarian): 59.8%

COc1ccc(-c2nnc(SCc3ccc(O)c4ncccc34)o2)cc1
growth (SK-MEL-2 melanoma): 48.3%
growth (EKVX NSCLC): 57.8%
growth (SN12C renal): 46.6%
growth (UO-31 renal): 8.44% (active)
growth (TK-10 renal): 56.4%
growth (ACHN renal): 23.6%
growth (CAKI-1 renal): 32.1%
growth (A498 renal): 69.8%
growth (CCRF-CEM leukemia): 15.7%
growth (MOLT-4 leukemia): 28.1%
growth (SR leukemia): 45.8%
growth (RPMI-8226 leukemia): 9.32% (active)
growth (OVCAR-8 ovarian): 35.1%
growth (OVCAR-5 ovarian): 88.4%
growth (OVCAR-4 ovarian): 24.5%
growth (SK-OV-3 ovarian): 51.7%
growth (IGROV1 ovarian): 43%
growth (HS 578T breast): -0.148% (active)
growth (NCI/ADR-RES ovarian): 16.9%

COc1ccc(-c2ccc3c4c(cccc24)C(=O)N(N2C(=O)c4cccc5cccc(c45)C2=O)C3=O)cc1
growth (SK-MEL-2 melanoma): 111%
growth (EKVX NSCLC): 89.4%
growth (SN12C renal): 105%
growth (UO-31 renal): 68.6%
growth (TK-10 renal): 134%
growth (ACHN renal): 96.3%
growth (CAKI-1 renal): 75.2%
growth (A498 renal): 100%
growth (CCRF-CEM leukemia): 96.8%
growth (MOLT-4 leukemia): 101%
growth (SR leukemia): 95.3%
growth (RPMI-8226 leukemia): 29.4%
growth (OVCAR-8 ovarian): 100%
growth (OVCAR-5 ovarian): 101%
growth (OVCAR-4 ovarian): 97.5%
growth (SK-OV-3 ovarian): 100%
growth (IGROV1 ovarian): 92.4%
growth (HS 578T breast): 101%
growth (NCI/ADR-RES ovarian): 98.2%

Cc1[nH]nc2ccc(-c3nc4cnc(N5CCN(C)CC5)cn4c3Nc3ccc(F)cc3Br)cc12
growth (SK-MEL-2 melanoma): 91.1%
growth (EKVX NSCLC): 86.1%
growth (SN12C renal): 29.9%
growth (UO-31 renal): 50.4%
growth (TK-10 renal): 65%
growth (ACHN renal): 48.3%
growth (CAKI-1 renal): 21%
growth (A498 renal): 82.3%
growth (CCRF-CEM leukemia): 3.21% (active)
growth (MOLT-4 leukemia): 39.4%
growth (SR leukemia): 4.63% (active)
growth (RPMI-8226 leukemia): -6.49% (active)
growth (OVCAR-8 ovarian): 6.47% (active)
growth (OVCAR-5 ovarian): 80.3%
growth (OVCAR-4 ovarian): 64.6%
growth (SK-OV-3 ovarian): 97.4%
growth (IGROV1 ovarian): 59.7%
growth (HS 578T breast): 91.5%
growth (NCI/ADR-RES ovarian): 49.4%

CCN(CC)CCN1C(=O)c2c(c3c4cc(Br)ccc4[nH]c3c3ccc4ccccc4c23)C1=O
growth (SK-MEL-2 melanoma): 116%
growth (EKVX NSCLC): -88.1% (active)
growth (SN12C renal): -71.4% (active)
growth (UO-31 renal): -86.1% (active)
growth (TK-10 renal): -73% (active)
growth (ACHN renal): -100% (active)
growth (CAKI-1 renal): 12.8%
growth (A498 renal): 57.6%
growth (CCRF-CEM leukemia): 1.96% (active)
growth (MOLT-4 leukemia): -30.7% (active)
growth (SR leukemia): -24.6% (active)
growth (RPMI-8226 leukemia): -42.4% (active)
growth (OVCAR-8 ovarian): -58.2% (active)
growth (OVCAR-5 ovarian): -95.2% (active)
growth (OVCAR-4 ovarian): 36.6%
growth (SK-OV-3 ovarian): 61.9%
growth (IGROV1 ovarian): -83.7% (active)
growth (HS 578T breast): -4.17% (active)
growth (NCI/ADR-RES ovarian): -76.3% (active)

NCCN1CCN(c2nc(-c3ccccc3)nc3nc(-c4ccccc4)oc23)CC1
growth (SK-MEL-2 melanoma): 102%
growth (EKVX NSCLC): 2% (active)
growth (SN12C renal): -79.4% (active)
growth (UO-31 renal): -89.2% (active)
growth (TK-10 renal): -28.7% (active)
growth (ACHN renal): -95.4% (active)
growth (CAKI-1 renal): -90.1% (active)
growth (A498 renal): 61.7%
growth (CCRF-CEM leukemia): 1.25% (active)
growth (MOLT-4 leukemia): -0.256% (active)
growth (SR leukemia): 20.7%
growth (RPMI-8226 leukemia): -27.9% (active)
growth (OVCAR-8 ovarian): -16.4% (active)
growth (OVCAR-5 ovarian): -82.9% (active)
growth (OVCAR-4 ovarian): -59.7% (active)
growth (SK-OV-3 ovarian): 100%
growth (IGROV1 ovarian): -71.6% (active)
growth (HS 578T breast): 100%
growth (NCI/ADR-RES ovarian): -45.3% (active)

O=C1c2c(c3c4cccnc4[nH]c3c3ccc4ccccc4c23)C(=O)N1CCN1CCNCC1
growth (SK-MEL-2 melanoma): 113%
growth (EKVX NSCLC): 92.4%
growth (SN12C renal): 76.7%
growth (UO-31 renal): 58%
growth (TK-10 renal): 136%
growth (ACHN renal): 37%
growth (CAKI-1 renal): 52.2%
growth (A498 renal): 70.2%
growth (CCRF-CEM leukemia): 27.2%
growth (MOLT-4 leukemia): 8.49% (active)
growth (SR leukemia): -6.6% (active)
growth (RPMI-8226 leukemia): 74.3%
growth (OVCAR-8 ovarian): 50.8%
growth (OVCAR-5 ovarian): 113%
growth (OVCAR-4 ovarian): 105%
growth (SK-OV-3 ovarian): 101%
growth (IGROV1 ovarian): 51.7%
growth (HS 578T breast): 107%
growth (NCI/ADR-RES ovarian): 81.4%

NS(=O)(=O)c1ccc(Nc2nc(N/N=C/c3ccc([N+](=O)[O-])cc3)nc(Nc3ccccc3)n2)cc1
growth (SK-MEL-2 melanoma): 18.2%
growth (EKVX NSCLC): 83.7%
growth (SN12C renal): 27.4%
growth (UO-31 renal): 81.9%
growth (TK-10 renal): 93.8%
growth (ACHN renal): 82.6%
growth (CAKI-1 renal): 50.6%
growth (A498 renal): 18.5%
growth (CCRF-CEM leukemia): 11.8%
growth (MOLT-4 leukemia): 11.9%
growth (SR leukemia): 15.6%
growth (RPMI-8226 leukemia): 43.3%
growth (OVCAR-8 ovarian): 33.2%
growth (OVCAR-5 ovarian): 82%
growth (OVCAR-4 ovarian): 55.8%
growth (SK-OV-3 ovarian): 67.8%
growth (IGROV1 ovarian): 52.1%
growth (HS 578T breast): 53.5%
growth (NCI/ADR-RES ovarian): 93.3%

O=C1CSC(=O)N1Cc1cc2ccccc2nc1Cl
growth (SK-MEL-2 melanoma): 94.7%
growth (EKVX NSCLC): 98.7%
growth (SN12C renal): 97.4%
growth (UO-31 renal): 77.7%
growth (TK-10 renal): 98.5%
growth (ACHN renal): 104%
growth (CAKI-1 renal): 86.1%
growth (A498 renal): 106%
growth (CCRF-CEM leukemia): 107%
growth (MOLT-4 leukemia): 102%
growth (SR leukemia): 98.2%
growth (RPMI-8226 leukemia): 98.8%
growth (OVCAR-8 ovarian): 98.7%
growth (OVCAR-5 ovarian): 101%
growth (OVCAR-4 ovarian): 99.2%
growth (SK-OV-3 ovarian): 110%
growth (HS 578T breast): 97.1%
growth (NCI/ADR-RES ovarian): 105%

N#Cc1c(-c2ccccc2)cc(-c2c[nH]c3ccccc23)nc1-c1c[nH]c2ccccc12
growth (SK-MEL-2 melanoma): 97.7%
growth (EKVX NSCLC): 83.1%
growth (SN12C renal): 95.6%
growth (UO-31 renal): 68.3%
growth (TK-10 renal): 124%
growth (ACHN renal): 96.4%
growth (CAKI-1 renal): 87.3%
growth (A498 renal): 98.7%
growth (CCRF-CEM leukemia): 103%
growth (MOLT-4 leukemia): 102%
growth (SR leukemia): 96.7%
growth (RPMI-8226 leukemia): 101%
growth (OVCAR-8 ovarian): 98.7%
growth (OVCAR-5 ovarian): 103%
growth (OVCAR-4 ovarian): 104%
growth (SK-OV-3 ovarian): 93.3%
growth (IGROV1 ovarian): 82.1%
growth (HS 578T breast): 93.4%
growth (NCI/ADR-RES ovarian): 98.3%

C#C[C@]1(O)CC[C@H]2[C@@H]3CC=C4c5sc(Nc6ccncc6)nc5CC[C@]4(C)[C@H]3CC[C@@]21C
growth (SK-MEL-2 melanoma): -15% (active)
growth (EKVX NSCLC): -13.7% (active)
growth (SN12C renal): 44.1%
growth (UO-31 renal): -61.8% (active)
growth (TK-10 renal): 12%
growth (ACHN renal): 18.8%
growth (CAKI-1 renal): -19.4% (active)
growth (A498 renal): -52.2% (active)
growth (CCRF-CEM leukemia): 4.46% (active)
growth (MOLT-4 leukemia): -18.3% (active)
growth (SR leukemia): 4.33% (active)
growth (RPMI-8226 leukemia): -26.6% (active)
growth (OVCAR-8 ovarian): 51.4%
growth (OVCAR-5 ovarian): 38.6%
growth (OVCAR-4 ovarian): 59.8%
growth (SK-OV-3 ovarian): -38.1% (active)
growth (IGROV1 ovarian): 24.4%
growth (HS 578T breast): -33.6% (active)
growth (NCI/ADR-RES ovarian): 33.1%

— PubChem BioAssay (NCI)
